# PubChem BioAssay (NCI)
# This is part of a sample that, as a whole, favours compounds with a hit. Of some 83,000 tested, about 20% had one in any assay.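 Negative percent growth values reflect cell death: -40 means 40% of the cells present at the start died, and -100 means all died.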 A number with no mark means an inactive call. The source made the active and inactive calls. The calls were made as follows: active = growth percent below 10; inactive = the rest.
# System: CAKI-1 renal
# Experiment: NCI-60 one-dose screen, 48 h (100 = growth as untreated, 0 = no growth, -100 = all killed)
# Conditions: 10 µM unless noted
row,SMILES,growth
1,CCCCNC1=C(OCC)C(=O)c2ccccc2C1=O,110%
2,COc1ccc(C2=Nc3c/c(=C\c4c(O)[nH]c5cc(Cl)ccc45)ccc3=N2)cc1,75.9%
3,Nc1ccc([N+](=O)[O-])cc1N=C/C=C/c1ccccc1,73.1%
4,c1ccc(CNc2ccc3nc(CCC4CCCCC4)[nH]c3c2)cc1,66.7%
5,COc1ccc2c(c1)c(-c1cc(-c3cn(C)c4ccc(OC)cc34)on1)cn2C,92.8%
6,C#CC#CC#CC#CC#CC#CC#CC#CC[C@H]1OC[C@H](COC(=O)O[C@@H](C(=O)O[C@H]2C[C@@]3(O)[C@@H](OC(=O)c4ccccc4)[C@@H]4[C@]5(OC(C)=O)CO[C@@H]5C[C@H](O)[C@@]4(C)C(=O)[C@H](OC(C)=O)C(=C2C)C3(C)C)[C@@H](NC(=O)c2ccccc2)c2ccccc2)O1,77.1%
7,Cc1ccc(-c2nc(C(Cl)Cl)nc3cc(C)nn23)cc1,-14.2% (active)
8,O=C(Nc1nc(C(=O)N2CCN(C(c3ccccc3)c3ccccc3)CC2)cs1)c1ccc(NC2CCCCC2)c([N+](=O)[O-])c1,78.4%
9,COc1cc(-c2nc3ccc(C)cc3[nH]2)ccc1OCC(=O)N=Nc1c(O)[nH]c2ccc(Cl)cc12,-61.8% (active)
10,C=C1C(=O)O[C@H]2[C@H]1CC/C(COC(=O)NCCCCCCCCNC(=O)OC/C1=C/CC[C@@]3(C)O[C@H]3[C@H]3OC(=O)C(=C)[C@@H]3CC1)=C\CC[C@@]1(C)O[C@@H]21,-90.1% (active)
11,Nc1c(C(=O)Nc2ccncc2)sc2nc3c(cc12)CCCCC3,81.6%

# System: A498 renal
# Experiment: as above
# Conditions: 10 µM unless noted
row,SMILES,growth
1,CCN(CC)CCOc1nc2c3ccc(Cl)cc3nn2c2ccccc12,-12.2% (active)
2,C=C(c1ccc(C(=O)O)cn1)c1cc2c(cc1C)C(C)(C)CCC2(C)C,80%
3,CCn1cc(C(=O)NN=C2CCCCCC2)c(=O)c2ccc(C)nc21,58%
4,Cc1c2cc[nH]c(=O)c2c(C)c2c1[nH]c1ccc(OC(=O)c3ccccc3)cc12,61.2%
5,C#Cc1cccc(Nc2nc3ccc([N+](=O)[O-])cc3nc2Nc2cccc(C#C)c2)c1,-20.3% (active)
6,COc1cccc(C(=O)OCC(O)C(=O)NC23CC4CC(CC(C4)C2)C3)c1 (stereo unspecified),96.9%
7,COc1ccc2cc(Cn3cc[n+](Cc4ccc5ccccc5c4)c3)ccc2c1,74.7%
8,Cc1ccc(C(=O)c2ccc(CC(=O)N/N=C/c3ccc(O)cc3O)n2C)cc1,87.4%
9,O=C(Nc1ccccc1)c1sc(-c2ccccc2)cc1O,94.6%
10,COC(=O)c1ccc2c(c1)c1c(C)c3ccncc3c(C)c1n2C,-0.17% (active)
11,O=C(O)c1cccc(N/C=C/C(=O)c2cc3cc(Br)ccc3oc2=O)c1,92.5%
12,O=C(N/N=C/c1ccc([N+](=O)[O-])cc1)c1ccc2nc(-c3ccc(Cl)cc3)[nH]c2c1,-0.501% (active)
13,CCCCN1C(=O)/C(=c2\sc3n(c2=O)NC2C(N=3)N(CC)C(=O)N2CC)c2ccccc21 (stereo unspecified),42.3%
14,CNCc1cccc2c1OCCOCCN(C)C(=O)CN(C)S(=O)(=O)c1ccc(cc1)-c1cnc(N)c(n1)C(=O)N2,70.3%
15,COc1ccccc1-n1c(-c2cc(O)ccc2C)cn2c3c(=O)[nH]c(=O)n(C)c3nc12,106%
16,COc1ccc(NC(=O)c2sc3nc(C)c(C(O)c4ccccc4)cc3c2N)cc1 (stereo unspecified),-1.83% (active)
17,COc1cc(C2C3=C(COC3=O)N(CCO)c3cc4c(cc32)OCCO4)cc(OC)c1OC (stereo unspecified),-28.8% (active)
18,C/C(=C(/c1ccc(Cl)cc1)c1ccc(OCCCN(C)C)cc1)c1ccc(Cl)cc1,94.8%
19,O=C(CSc1nc2ccc([N+](=O)[O-])cc2[nH]1)Nc1ccc(Br)cc1,30.9%
20,C[N+](C)(C/C=C/c1ccccc1)Cc1ccccc1,94.6%

row,SMILES,growth
1,C/C(=C(\c1ccc(OCCN2CCCCCC2)cc1)c1ccc(OC(=O)Cc2ccccc2)cc1)c1ccc(Cl)cc1,79%
2,COc1ccc2c(c1)c(-c1nonc1-c1c[nH]c3ccc(Br)cc13)cn2C,27.4%
3,CCCCCCCCn1ccc2cc(NC(=O)Cn3cc(CN4CCN(CC)CC4)nn3)ccc21,90.5%
4,C#CC#CC#CC#CC#CC#CC#CC#CC[C@H]1OC[C@@H](COC(=O)O[C@@H](C(=O)O[C@H]2C[C@@]3(O)[C@@H](OC(=O)c4ccccc4)[C@@H]4[C@]5(OC(C)=O)CO[C@@H]5C[C@H](O)[C@@]4(C)C(=O)[C@H](OC(C)=O)C(=C2C)C3(C)C)[C@@H](NC(=O)c2ccccc2)c2ccccc2)O1,45.4%
5,Cc1cc(C)cc(Nc2ccc([N+](=O)[O-])c(NCCN3CCOCC3)n2)c1,-0.289% (active)
6,CCN=C1C=CC(=C(c2ccc(N(C)C)cc2)c2ccc(N(C)C)cc2)c2ccccc21,13.3%
7,CCOC(=O)Cn1c(=O)c2c3ccccc3n(C)c2n2nnc(-c3ccccc3)c12,134%
8,COc1ccc2[nH]cc(-c3nc(-c4cn(C)c5ccncc45)cs3)c2c1,89.1%
9,COc1ccc2nc(SCC(=O)Nc3ccccc3C)[nH]c2c1,-41.9% (active)
10,CCCCNC1=C(OCC)C(=O)c2ccccc2C1=O,37.4%
11,COc1ccc(C2=Nc3c/c(=C\c4c(O)[nH]c5cc(Cl)ccc45)ccc3=N2)cc1,68.5%
12,Nc1ccc([N+](=O)[O-])cc1N=C/C=C/c1ccccc1,79.3%
13,c1ccc(CNc2ccc3nc(CCC4CCCCC4)[nH]c3c2)cc1,42.7%
14,COc1ccc2c(c1)c(-c1cc(-c3cn(C)c4ccc(OC)cc34)on1)cn2C,105%
15,C#CC#CC#CC#CC#CC#CC#CC#CC[C@H]1OC[C@H](COC(=O)O[C@@H](C(=O)O[C@H]2C[C@@]3(O)[C@@H](OC(=O)c4ccccc4)[C@@H]4[C@]5(OC(C)=O)CO[C@@H]5C[C@H](O)[C@@]4(C)C(=O)[C@H](OC(C)=O)C(=C2C)C3(C)C)[C@@H](NC(=O)c2ccccc2)c2ccccc2)O1,50.2%
16,Cc1ccc(-c2nc(C(Cl)Cl)nc3cc(C)nn23)cc1,-2.75% (active)
17,O=C(Nc1nc(C(=O)N2CCN(C(c3ccccc3)c3ccccc3)CC2)cs1)c1ccc(NC2CCCCC2)c([N+](=O)[O-])c1,87.6%
18,COc1cc(-c2nc3ccc(C)cc3[nH]2)ccc1OCC(=O)N=Nc1c(O)[nH]c2ccc(Cl)cc12,82.2%
19,C=C1C(=O)O[C@H]2[C@H]1CC/C(COC(=O)NCCCCCCCCNC(=O)OC/C1=C/CC[C@@]3(C)O[C@H]3[C@H]3OC(=O)C(=C)[C@@H]3CC1)=C\CC[C@@]1(C)O[C@@H]21,-88.7% (active)
20,Nc1c(C(=O)Nc2ccncc2)sc2nc3c(cc12)CCCCC3,74.5%
